Reference: PubChem BioAssay (EPA / NIEHS)
Inconclusive results are not listed. Active and inactive are the calls of the source. Rule for the calls, unless noted: active = hit-call score of the fitted dose curve at least 0.9, where 1 is the maximum; inconclusive = response in the unintended direction; inactive = score below 0.9.

Key:
[1] = read-out: alkyl and aryl transferase (GSTA2), GSTA2 (gene 2939); test: CLD_GSTA2_6hr: CellzDirect (CLD) Gene Expression Assay for alkyl and aryl transferase (GSTA2) at 6 hours (AID 2283666)
How it was run: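 Primary human hepatocytes from two donor preparations were dosed daily with fresh compound at multiple concentrations, 0.2% DMSO vehicle. GSTA2 mRNA was measured at 6 hours by qNPA chemiluminescence; induction fitted relative to DMSO, with cytotoxicity flagged morphologically.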

[2] = Tanguay_ZF_120hpf_TR_legacy: (Legacy) Oregon State University Tanguay Lab 120 Hour Post-fertilization zebrafish Assay for Touch Response (AID 2283667)
How it was run: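 Tropical 5D wild-type zebrafish embryos statically exposed to 120 hpf at 28°C, sealed and dark-covered, 0.64% DMSO final; touch response scored as present/absent by brightfield microscopy at 120 hpf. Trimethyltin chloride 5 uM positive control; dead embryos not scored.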

[3] = CCTE_Padilla_ZF_144hpf_TERATOSCORE: (Legacy) CCTE's 144 Hour Post-fertilization zebrafish Assay Teratoscore, Padilla Lab (AID 2283679; active = hit-call score of the fitted dose curve at least 0.9, where 1 is the maximum; inactive = score below 0.9;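 for AC50: zebrafish embryos with chorions exposed by immersion from 6-8 hpf to 5 dpf with daily renewal; teratogenicity score from eye scoring of death hatching and malformations at 144 hpf; higher score means more developmental defects relative to DMSO baseline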)
How it was run: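 Larvae scored by eye at 144 hpf for death, hatching and malformations after a day in clean Hanks'. Before that, daily-renewed exposure at 80 uM (0.4% DMSO, 26C) from roughly 6-8 hpf through 5 dpf, 4 embryos per chemical.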

[4] = read-out: Cytochrome P450 3A4 (Homo sapiens) (UniProt P08684); test: CLD_CYP3A4_6hr: CellzDirect (CLD) Gene Expression Assay for xenobiotic metabolism (CYP3A4) at 6 hours (AID 2283680)
How it was run: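 Primary human hepatocytes (two donor preparations) dosed; CYP3A4 mRNA harvested at 6 h and quantified by qNPA chemiluminescence. Gain of signal fitted against 0.2% DMSO vehicle; cytotoxicity flagged by phase-contrast morphology.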

[5] = read-out: Glyceraldehyde-3-phosphate dehydrogenase (Homo sapiens) (UniProt P04406); test: CLD_GAPDH_6hr: CellzDirect (CLD) Gene Expression Assay for Baseline Control (Glyceraldehyde 3-phosphate dehydrogenase) at 6 hours (AID 2283681);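 note: active means increased signal relative to DMSO vehicle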
How it was run: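 Primary human hepatocytes from two donor preparations, dosed at multiple concentrations with 0.2% DMSO vehicle; GAPDH mRNA measured 6 h after dosing by chemiluminescent quantitative nuclease protection assay (qNPA) on denatured lysates. Serves as background control; cytotoxicity annotated by morphology.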

[6] = read-out: ABC Transporter (ABCB1), ABCB1 (gene 5243); test: CLD_ABCB1_24hr: CellzDirect (CLD) Gene Expression Assay for ABC Transporter (ABCB1) at 24 hours (AID 2283684)
How it was run: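 Primary human hepatocytes, two donor preparations, dosed daily with fresh solutions; vehicle 0.2% DMSO; harvested at 24 h. ABCB1 mRNA measured by quantitative nuclease protection assay (chemiluminescence); morphology-based cytotoxicity annotated.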

[7] = read-out: Cytochrome P450 3A4 (Homo sapiens) (UniProt P08684); test: CLD_CYP3A4_24hr: CellzDirect (CLD) Gene Expression Assay for xenobiotic metabolism (CYP3A4) at 24 hours (AID 2283689)
How it was run: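 Primary human hepatocytes from two donors dosed daily with fresh compound for two days, 0.2% DMSO vehicle. CYP3A4 mRNA at 24 hr by qNPA chemiluminescence; gain-of-signal fit versus DMSO, cytotoxicity flagged by morphology.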

[8] = read-out: Glyceraldehyde-3-phosphate dehydrogenase (Homo sapiens) (UniProt P04406); test: CLD_GAPDH_24hr: CellzDirect (CLD) Gene Expression Assay for Baseline Control (Glyceraldehyde 3-phosphate dehydrogenase) at 24 hours (AID 2283692)
How it was run: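 Primary human hepatocytes (two donor preparations) dosed daily for two days, 0.2% DMSO vehicle; GAPDH mRNA measured at 24 h by qNPA chemiluminescence as a background control, gain-of-signal fitted against DMSO.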

[9] = read-out: sulfotransferase (SULT2A), SULT2A1 (gene 6822); test: CLD_SULT2A_24hr: CellzDirect (CLD) Gene Expression Assay for sulfotransferase (SULT2A) at 24 hours (AID 2283694)
How it was run: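 Primary human hepatocytes from two donor preparations were dosed daily with fresh solutions, vehicle 0.2% DMSO. At 24 h, lysates went to quantitative nuclease protection (qNPA) with S1 digestion and chemiluminescent readout. Cytotoxicity was annotated from phase-contrast morphology.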

[10] = read-out: organic anion transporter (SLCO1B1), SLCO1B1 (gene 10599); test: CLD_SLCO1B1_6hr: CellzDirect (CLD) Gene Expression Assay for organic anion transporter (SLCO1B1) at 6 hours (AID 2283668);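 note: active means mRNA induction above DMSO baseline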
How it was run: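 Primary human hepatocytes dosed daily with test chemicals (multiple concentrations) in 0.2% DMSO vehicle; harvested at 6 h. SLCO1B1 mRNA quantified by qNPA chemiluminescence, fitted as gain-of-signal versus DMSO; cytotoxicity from phase-contrast morphology flagged alongside.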

[11] = read-out: xenobiotic metabolism (CYP1A1), CYP1A1 (gene 1543); test: CLD_CYP1A1_24hr: CellzDirect (CLD) Gene Expression Assay for xenobiotic metabolism (CYP1A1) at 24 hours (AID 2283673);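 note: CYP1A1 mRNA level by quantitative nuclease protection with chemiluminescence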
How it was run: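 Primary human hepatocytes dosed daily with fresh solutions in 0.2% DMSO vehicle. mRNA measured at 24 h by quantitative nuclease protection assay with chemiluminescence; gain-of-signal fit versus DMSO, with morphology-based cytotoxicity flags.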

[12] = read-out: ABC Transporter (ABCB11), ABCB11 (gene 8647); test: CLD_ABCB11_24hr: CellzDirect (CLD) Gene Expression Assay for ABC Transporter (ABCB11) at 24 hours (AID 2283674; active = hit-call score of the fitted dose curve at least 0.9, where 1 is the maximum; inactive = score below 0.9)
How it was run: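 Primary human hepatocytes were dosed daily for two days, with 0.2% DMSO vehicle. ABCB11 mRNA induction was measured at 24 hours by quantitative nuclease protection assay with chemiluminescence. Gain of signal was fitted relative to DMSO.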

[13] = read-out: Cytochrome P450 2C9 (Homo sapiens) (UniProt P11712); test: CLD_CYP2C9_24hr: CellzDirect (CLD) Gene Expression Assay for xenobiotic metabolism (CYP2C9) at 24 hours (AID 2283688)
How it was run: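 Primary human hepatocytes from two donor preparations, dosed daily for two days at multiple concentrations; vehicle 0.2% DMSO. CYP2C9 mRNA induction at 24 h measured by qNPA chemiluminescence relative to DMSO; cytotoxicity annotated from morphology.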

[14] = read-out: Cytochrome P450 2B6 (Homo sapiens) (UniProt P20813); test: CLD_CYP2B6_6hr: CellzDirect (CLD) Gene Expression Assay for xenobiotic metabolism (CYP2B6) at 6 hours (AID 2283677);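 note: actives raise CYP2B6 transcript above DMSO baseline so AC50 marks an inducer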
How it was run: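 Primary human hepatocytes dosed with chemicals at multiple concentrations, vehicle 0.2% DMSO; CYP2B6 mRNA induction measured 6 h after dosing by quantitative nuclease protection assay with chemiluminescence, gain of signal fitted relative to DMSO.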

[15] = read-out: Cytochrome P450 2C19 (Homo sapiens) (UniProt P33261); test: CLD_CYP2C19_24hr: CellzDirect (CLD) Gene Expression Assay for xenobiotic metabolism (CYP2C19) at 24 hours (AID 2283687);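 note: activity means mRNA induction above DMSO vehicle baseline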
How it was run: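 Primary human hepatocytes (two donor preparations) dosed daily with fresh test chemical in 0.2% DMSO vehicle; CYP2C19 mRNA induction measured at 24 h by quantitative nuclease protection assay with chemiluminescence, fitted for gain of signal versus DMSO.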

[16] = read-out: Cytochrome P450 (CYP24A1_1), CYP24A1 (gene 1591); test: LTEA_HepaRG_CYP24A1_1: Life Technologies and Expression Analysis (LTEA) Assay for Cytochrome P450 (CYP24A1_1) using HepaRG (AID 2283671; active = hit-call score of the fitted dose curve at least 0.9, where 1 is the maximum; inactive = score below 0.9); settings: mRNA level, 48 h; actives raise or lower the signal
How it was run: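 Differentiated human HepaRG cells in serum-free induction medium, exposed 48 h in duplicate to eight half-log concentrations from 100 uM top, 0.5% DMSO. Transcript measured by TaqMan qRT-PCR, normalised to ACTB, GAPDH, POLR2A; bidirectional fitting versus DMSO.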

[17] = read-out: HMG-CoA synthase (HMGCS2), HMGCS2 (gene 3158); test: CLD_HMGCS2_6hr: CellzDirect (CLD) Gene Expression Assay for HMG-CoA synthase (HMGCS2) at 6 hours (AID 2283682);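 note: actives raise HMGCS2 transcript above the 0.2% DMSO vehicle baseline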
How it was run: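 Primary human hepatocytes dosed daily with fresh chemical, 0.2% DMSO vehicle; HMGCS2 mRNA measured at 6 h by qNPA chemiluminescence. Gain of signal fitted against DMSO; cytotoxicity flagged from phase-contrast morphology.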

[18] = read-out: glucuronosyltransferase (UGT1A1), UGT1A1 (gene 54658); test: CLD_UGT1A1_6hr: CellzDirect (CLD) Gene Expression Assay for glucuronosyltransferase (UGT1A1) at 6 hours (AID 2283672)
How it was run: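 Primary human hepatocytes from two donor preparations, dosed with fresh solutions in 0.2% DMSO, harvested at 6 h. UGT1A1 mRNA measured by qNPA chemiluminescence; induction fitted upward versus DMSO.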

Measured: AC50

Chain of Cytochrome P450 3A4 (Homo sapiens) (P08684 whole entry, looked up): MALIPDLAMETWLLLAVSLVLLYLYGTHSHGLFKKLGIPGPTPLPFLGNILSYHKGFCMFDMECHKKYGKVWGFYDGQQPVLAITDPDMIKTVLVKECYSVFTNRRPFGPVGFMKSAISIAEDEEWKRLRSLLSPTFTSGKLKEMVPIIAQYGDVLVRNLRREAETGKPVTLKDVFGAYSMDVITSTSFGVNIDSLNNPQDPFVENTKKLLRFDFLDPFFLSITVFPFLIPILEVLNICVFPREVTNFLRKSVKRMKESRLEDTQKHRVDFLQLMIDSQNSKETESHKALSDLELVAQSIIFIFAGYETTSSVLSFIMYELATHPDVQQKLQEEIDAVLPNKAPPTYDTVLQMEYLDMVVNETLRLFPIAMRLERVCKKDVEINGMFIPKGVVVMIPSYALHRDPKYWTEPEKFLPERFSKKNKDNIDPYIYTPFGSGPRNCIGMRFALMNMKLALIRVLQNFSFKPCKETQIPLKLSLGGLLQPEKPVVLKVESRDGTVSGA
Chain of Glyceraldehyde-3-phosphate dehydrogenase (Homo sapiens) (P04406 whole entry, looked up): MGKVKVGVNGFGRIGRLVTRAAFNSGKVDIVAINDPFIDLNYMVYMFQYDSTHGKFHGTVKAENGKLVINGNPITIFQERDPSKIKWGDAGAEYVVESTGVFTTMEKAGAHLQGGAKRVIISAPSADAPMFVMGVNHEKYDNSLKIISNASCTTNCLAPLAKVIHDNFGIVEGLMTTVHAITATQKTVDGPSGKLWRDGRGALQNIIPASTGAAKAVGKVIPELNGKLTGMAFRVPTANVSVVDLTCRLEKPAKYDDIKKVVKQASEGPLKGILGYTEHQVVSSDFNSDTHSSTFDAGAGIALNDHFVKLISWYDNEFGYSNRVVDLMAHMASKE
Chain of Cytochrome P450 2C19 (Homo sapiens) (P33261 whole entry, looked up): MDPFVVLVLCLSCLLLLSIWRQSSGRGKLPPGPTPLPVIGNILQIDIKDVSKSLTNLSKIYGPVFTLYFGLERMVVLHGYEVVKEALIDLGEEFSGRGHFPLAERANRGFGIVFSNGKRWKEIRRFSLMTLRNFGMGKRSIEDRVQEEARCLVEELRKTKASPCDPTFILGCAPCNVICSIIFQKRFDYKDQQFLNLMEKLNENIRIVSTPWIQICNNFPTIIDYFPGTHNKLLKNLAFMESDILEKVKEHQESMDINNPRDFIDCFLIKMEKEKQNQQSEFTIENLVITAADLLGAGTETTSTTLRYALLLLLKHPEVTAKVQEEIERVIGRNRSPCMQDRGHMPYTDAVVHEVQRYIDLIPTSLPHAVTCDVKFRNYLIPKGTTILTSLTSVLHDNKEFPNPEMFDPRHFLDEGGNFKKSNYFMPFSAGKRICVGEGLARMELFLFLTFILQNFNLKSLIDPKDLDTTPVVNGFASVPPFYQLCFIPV

CCCOC(=O)NCCCN(C)C
inactive: [1] | [2] | [3] | [4] | [5] | [6] | [7] | [8] | [9]

CCOC(=O)[C@H](C)Oc1ccc(Oc2nc3ccc(Cl)cc3o2)cc1
inactive: [10] | [11] | [12] | [5] | [13] | [8] | [9]

COC(=O)c1ccc(CNS(C)(=O)=O)cc1S(=O)(=O)NC(=O)Nc1nc(OC)cc(OC)n1
inactive: [10] | [11] | [12] | [14] | [3] | [5] | [6] | [15] | [7]

COC(=O)c1ccccc1C(=O)O
inactive: [2] | [16] | [12] | [14] | [3] | [5] | [17] | [6] | [15] | [7] | [8] | [9]
active: [11] 0.117 µM

COC(=O)c1cccc(C)c1S(=O)(=O)NC(=O)Nc1nc(OCC(F)(F)F)nc(N(C)C)n1
inactive: [10] | [3] | [4] | [6] | [13] | [8] | [9]
active: [11] 5.36 µM | [14] 8.96 µM | [7] 20 µM

O=C(O)C1(C(=O)Nc2ccc(Cl)cc2Cl)CC1
inactive: [1] | [2] | [11] | [4] | [5] | [17] | [7] | [9]
active: [3] 22.7 µM

CCCCOC(=O)[C@@H](C)Oc1ccc(Oc2ccc(C(F)(F)F)cn2)cc1
inactive: [18] | [14] | [4] | [17] | [6] | [7] | [8] | [9]
active: [11] 20 µM | [3] 5.45 µM

CCOC(=O)c1ccc(O)cc1
active: [3] 62.6 µM
inactive: [2]

COC(=O)c1ccccc1S(=O)(=O)NC(=O)Nc1nc(OC(F)F)cc(OC(F)F)n1
active: [11] 0.0569 µM | [3] 3.02 µM
inactive: [1] | [10] | [14] | [5] | [6] | [15] | [8] | [9]

CCCCCCC(C)OC(=O)COc1nc(F)c(Cl)c(N)c1Cl (centres undefined)
active: [3] 46.9 µM
inactive: [2] | [16] | [11] | [14] | [4] | [5] | [13] | [7] | [8] | [9]

C[C@]12C[C@H](O)[C@H]3[C@@H](CCC4=CC(=O)CC[C@@]43C)[C@@H]1CC[C@@H]2C(=O)CO
inactive: [2] | [3]

COC(=O)CSc1cc(N=c2sc(=O)n3n2CCCC3)c(F)cc1Cl
active: [14] 1.82 µM | [3] 0.0125 µM | [4] 1.3 µM | [7] 1.9 µM
inactive: [2] | [11] | [5] | [6] | [15] | [9]

CCOC(=O)C(C)Oc1ccc(Oc2cnc3cc(Cl)ccc3n2)cc1 (centres undefined)
inactive: [1] | [2] | [12] | [14] | [4] | [6] | [7] | [9]
active: [3] 1.7 µM

O=C(O)c1ccccc1
inactive: [2] | [16]

C#C[C@]1(O)CC[C@H]2[C@@H]3CCC4=CC(=O)CC[C@@H]4[C@H]3CC[C@@]21CC
inactive: [3]

CCCCC(CC)COC(=O)c1ccccc1C(=O)O (centres undefined)
inactive: [10] | [4] | [5] | [17] | [6] | [13] | [8] | [9]
active: [14] 4.36 µM | [3] 0.608 µM

COc1nc(C)nc(NC(=O)NS(=O)(=O)c2ccccc2OCCCl)n1
inactive: [1] | [10] | [11] | [14] | [3] | [4] | [5] | [6] | [15]
active: [7] 6.77 µM
